# Source: PubChem (National Center for Advancing Translational Sciences (NCATS))
# PINK1 expr mod = PINK1 expression modulation; PINK1 immunofluorescence, high-content cytometry, 24 h; Potency, µM (highest dose often 76.6 µM), for the others: top-dose activation (PINK1 increase), usual class: activators; hit rate 0.2% among 410,000; active = well fitted activation curve with a large enough effect; inconclusive = small, poorly fitted or top-dose-only effect; cell line not stated here; also: % of control where 0% means no effect; nearly all actives have a fitted effect of over 65% in size
#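 Measures PINK1 amount and localization on or inside mitochondria by immunofluorescence. Stable cells get compounds at 5 concentrations for 24 hours before fixation and staining; CCCP controls included.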
# 12-LOX inh = ALOX12 (human) lipoxygenase inhibition; P18054; purified 12hLO, xylenol orange hydroperoxide absorbance; Potency, µM (titrated, usually from 108 µM), for the others: at the top dose activity change, negative = inhibition, most hits filed as inhibitors; hit rate 1.1% among 580,000; also: % is scaled to controls: 0 for no effect and ±100 for the full control effect
# Target sequence (P18054 whole entry, looked up): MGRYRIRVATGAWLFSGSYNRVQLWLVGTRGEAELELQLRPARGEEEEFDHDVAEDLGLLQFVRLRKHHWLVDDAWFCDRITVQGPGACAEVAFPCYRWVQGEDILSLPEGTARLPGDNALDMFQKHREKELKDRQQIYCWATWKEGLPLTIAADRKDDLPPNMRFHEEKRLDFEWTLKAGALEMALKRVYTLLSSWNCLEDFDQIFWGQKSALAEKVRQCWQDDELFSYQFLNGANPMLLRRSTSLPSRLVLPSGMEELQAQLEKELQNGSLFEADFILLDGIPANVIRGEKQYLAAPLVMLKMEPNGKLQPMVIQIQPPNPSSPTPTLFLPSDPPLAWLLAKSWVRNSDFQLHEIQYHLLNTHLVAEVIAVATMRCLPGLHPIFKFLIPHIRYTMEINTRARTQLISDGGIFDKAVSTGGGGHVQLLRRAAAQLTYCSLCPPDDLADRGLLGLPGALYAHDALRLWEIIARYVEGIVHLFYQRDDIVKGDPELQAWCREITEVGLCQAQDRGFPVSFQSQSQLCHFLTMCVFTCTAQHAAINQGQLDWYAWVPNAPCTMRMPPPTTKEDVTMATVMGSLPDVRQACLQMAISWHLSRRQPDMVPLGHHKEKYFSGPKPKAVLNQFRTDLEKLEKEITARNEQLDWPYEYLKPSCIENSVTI
#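 Purified human 12hLO (150 nM final) in 25 mM Hepes, 0.01% Triton X-100, pH 7.0 was preincubated 15 min at room temperature with compound. Then 40 uM arachidonic acid was added, 30 min. Hydroperoxide was read by Fe-XO absorbance ratio 573/405 nm.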
# SW480 rereplic = induces DNA re-replication in SW480 colon adenocarcinoma cells | Potency, µM (top dose mostly 46.1 µM), inactives show top-dose re-replication activation, hits mostly activators | AID 624297 | SW480 DNA re-replication, Hoechst DNA content imaging, 48 h | hit rate 1.8% among 340,000; also: % of control where 0% means no effect; nearly all actives have a fitted effect of over 55% in size
#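 Treated cells incubate 48 hr (37 C, 5% CO2), are stained 40 min with Hoechst, and nuclear fluorescence is enumerated; a rise in nuclei with high DNA signal marks re-replication.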
# MCF10A rerep = induces DNA re-replication in MCF 10a normal breast cells; Potency, µM (top dose mostly 46.1 µM), inactives show top-dose activity, positive = re-replication, most hits filed as activators; hit rate 2.9% among 350,000; MCF 10A DNA re-replication, Hoechst nuclear intensity, 48 h; also: % of control where 0% means no effect; nearly all actives have a fitted effect of over 50% in size
# KB-V1 cytotox = kills drug-selected multidrug resistant KB-V1 cells; KB-V1 MDR cells viability, CellTiter-Glo, 72 h; Potency, µM (doses to about 46.1 µM), usual class: cytotoxic; hit rate 3.4% among 400,000; also: % is scaled to controls: 0 for no effect and ±100 for the full control effect; nearly all actives have a fitted effect of over 60% in size
#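 KB-V1, DMEM (no phenol red) + 10% FBS; cpd pin-transferred, titration series; 72 h, 37 degrees C; CellTiter-Glo, luminescence. Data normalized, curve-fit.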
# KB-3-1 cytotox = kills parental KB-3-1 adenocarcinoma cells; KB-3-1 viability, CellTiter-Glo ATP luminescence, 72 h; Potency, µM (doses to about 46.1 µM), actives largely listed as cytotoxic; hit rate 1.4% among 400,000; AID 1347075; also: % is scaled to controls: 0 for no effect and ±100 for the full control effect; nearly all actives have a fitted effect of over 60% in size
#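 Multi-concentration cytotoxicity screen in KB-3-1 cells grown in DMEM lacking phenol red with 10% FBS. After 72 h at 37 °C with compound, ATP-dependent luminescence was recorded.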
# Numbers without * were called inactive; i = inactive; ? = inconclusive; nt = no result given; ! = not active in a repeat; [ ] = dose if it differs, or a comment. Most compounds without a hit are left out; they make up all but 5.8% or so of the library. Unless noted, calls follow the shape of the dose curve; as a rule, active = well fitted curve in the direction sought with a large enough effect; inconclusive = small, poorly fitted or top-dose-only effect, or another doubt; inactive = no such curve, though single readings can be large; an effect the other way counts as inactive or inconclusive. Potency is read from the fitted curve at half-maximal effect.
SMILES,PINK1 expr mod,12-LOX inh,SW480 rereplic,MCF10A rerep,KB-V1 cytotox,KB-3-1 cytotox
CC(C)COC(=O)C1C(=O)CC(C)(O)C(C(=O)OCC(C)C)C1c1cccnc1 (configuration not stated),3%,0%,-8%,-1%,16µM*,i
Clc1nnc(N/N=C/c2ccccc2)c2ccccc12,1%[38.3 µM],-17%,?,18µM*,?,?
CC(C)c1ccc(C(=O)NCCc2c[nH]c3ccccc23)cc1,nt,-30%,nt,nt,nt,nt
COc1cccc(-c2noc(CC3CCN(C(=O)c4cccc(F)c4)CC3)n2)c1,nt,35%,nt,nt,nt,nt
O=C(OCc1ccco1)c1cccnc1,-2%,-7%,?,13µM*,i,i
c1ccc(-c2cn3c4c(sc3n2)CCCC4)cc1,3%,-13%,?,21µM*!,?,?
Cc1ccc(/C=C2\SC(=S)N(C(Cc3ccccc3)C(=O)O)C2=O)cc1 (configuration not stated),1%,35µM*,-7%,?,i,i
O=C(N/N=C/c1ccc(-c2ccc(Cl)c(C(=O)O)c2)o1)c1cc2c(ccc3ccccc32)o1,3%,40µM*,?,21µM*,i,i
CCCCn1c(O)c(/C=C/C=C/C=Nc2ccccc2)sc1=S,0%,13µM*,2%,8%,i,i
Fc1ccc(NC(=S)NN=Cc2ccccc2Cl)cc1,13%,50µM*,?,11%,i,i
Cc1ccccc1CN(C)CCc1ccccn1,0%,?,-2%,0.65µM*,i,i
CC(C)c1ccc(C2Sc3ccccc3NC3=C2C(=O)c2ccccc23)cc1 (configuration not stated),21%,?,nt,nt,nt,nt
COc1ccc(N2C(=O)c3ccc(C(=O)OC(C)C)cc3C2=O)cc1,8%,-8%,?,?,i,18µM*
COc1cccc2cc(C(=O)NCCOc3cccc(C)c3)c(=O)oc12,nt,-6%,nt,nt,nt,nt
Cc1nc(NCCc2cnc[nH]2)c2oc3ccccc3c2n1,nt,0%,-6%,12%,?,i
CCCn1c(=N)n(CC(=O)c2cccs2)c2ccccc21,-2%[38.3 µM],16%,14%,?,i,i
Cc1nc2ccccc2n1CC(=O)NC1CCCCCC1,3%,-4%,-12%,0%,15µM*,?
CCn1c(C)cc(/C=C2\NC(=O)N(CC(=O)Nc3cccc(C)c3)C2=O)c1C,-2%,-24%,1%,17%,i,i
CCn1nc(C(=O)OC(C(=O)c2c[nH]c3ccccc23)c2ccccc2)c2ccccc2c1=O (configuration not stated),4%[38.3 µM],-11%,15%,2%,12µM*,i
CCc1ccc(-n2nc(CO)c(C(=O)NCc3ccc(OC)cc3)n2)cc1,nt,12%,nt,nt,nt,nt
O=C1Nc2ccccc2/C1=C/c1ccccc1F,9%,3%,?,?,i,i
COc1ccc(-c2oc3ncnc(NCCN4CCOCC4)c3c2-c2ccc(OC)cc2)cc1,-3%,nt,8%,?,?,?
CCCN(CCC)S(=O)(=O)c1ccc(C(=O)Nc2nnc(CSC)o2)cc1,0%,-9%,21%,?,7.3µM*,6.5µM*
CC(C)C1C(=O)N(Cc2cn(CCC3OCCCO3)nn2)CCS(=O)(=O)N1Cc1ccc(-c2ccc(Cl)cc2)cc1 (configuration not stated),-1%,2%,nt,nt,i,i
COc1cc2c(cc1OC)-c1nnc(C(F)(F)F)n1C(C)(C)C2,nt,50%,nt,nt,nt,nt
COc1ccc(C(C)=O)cc1COC(=O)/C=C/c1cc(Br)ccc1F,nt,8%,nt,nt,nt,nt
